Data taken from PubChem BioAssay (NCATS).
Values without a mark were called inactive. Results filed as inconclusive are left out. Where a call stands in place of a potency, no number is given. Calls of active or inactive are those of the source. The call rests on the fitted dose curve; in most records, active means well fitted curve in the direction sought with a large enough effect; inconclusive means small, poorly fitted or top-dose-only effect, or another doubt; inactive means no such curve, though single readings can be large; an effect the other way counts as inactive or inconclusive.

Assays:
[1] = biological target: Glutathione peroxidase 1 (Homo sapiens) (UniProt P07203); experiment: Primary qHTS Assay for Inhibitors of Recombinant Selenoprotein Glutathione Peroxidase 1 (GPX1) (AID 1845191); further: nearly all actives have a fitted effect of over 65% in size
Outline: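 NADPH consumption tracked by fluorescence at 340/450 nm between t=0 and t=15 min, room temperature. Final mix: 10 nM GPX1, 100 nM glutathione reductase, 1 mM GSH, 0.5 mM NADPH, 0.5 mM cumene hydroperoxide, 0.01% BSA; 30 min compound–enzyme preincubation.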

[2] = biological target: Phospholipid hydroperoxide glutathione peroxidase GPX4 (Homo sapiens) (UniProt P36969); experiment: Primary qHTS Assay for Inhibitors of Recombinant Selenoprotein Glutathione Peroxidase 4 (GPX4) (AID 1845192); further: nearly all actives have a fitted effect of over 65% in size; on activity change, negative = inhibition: series mostly up to about 50 µM
Outline: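 NADPH consumption followed by fluorescence at 340/450 nm, t=0 and after 15 min at room temperature. Reaction started with cumene hydroperoxide (0.5 mM final) after 30 min compound–GPX4 preincubation; final 200 nM GPX4, 100 nM GR, 1 mM GSH, 0.5 mM NADPH.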

[3] = biological target: Luciferin 4-monooxygenase (Photinus pyralis) (UniProt P08659); experiment: Primary firefly luciferase (FLuc) qHTS assay for identification of artifact compounds. (AID 1845220); further: nearly all actives have a fitted effect of over 60% in size; further: potency means the concentration at half of the fitted maximal effect; on activity change, negative = inhibition: series mostly up to about 54 µM
Outline: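 Compounds sat 15 min at room temperature with 10 uM luciferin and 10 uM ATP (pH 7.6 Tris acetate). Firefly luciferase (10 nM final) was then added, and luminescence was read 5 min later. Data normalized to no-enzyme and DMSO controls were Hill-fitted.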

[4] = Primary fluorescence-based thiol-reactive (MSTI) qHTS assay for identification of artifact compounds. (AID 1845221); further: nearly all actives have a fitted effect of over 65% in size; further: potency means the concentration at half of the fitted maximal effect;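 on activity change, negative = thiol reactive: series mostly up to about 54 µM; thiol-reactive compounds lower the probe fluorescence signal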
Outline: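 First, 4 uM MSTI in 2% DMSO/PBS pH 7.4 was dispensed; next, compounds were added; then plates sat 1 h at room temperature without light. Finally, emission at 598 nm was recorded.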

[5] = tested on: Nanoluciferase (engineered Oplophorus gracilirostris luciferase); experiment: Primary Nanoluciferase (NLuc) qHTS assay for identification of artifact compounds. (AID 1845222); further: series mostly up to about 54 µM
Outline: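 Luminescence from secreted NLuc (filtered, 1:55-diluted S16 cell medium) read 5 min after Nano-Glo substrate; compounds preincubated 15 min, RT. Hill fits of inhibition normalized to DMSO and no-enzyme.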

[6] = Primary redox qHTS assay for identification of artifact compounds. (AID 1845223)
Outline: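 Redox-cycling detection via DTT (250 uM final) oxidation coupled to Amplex Red (25 uM)/HRP (250 mU/mL) in HBSS. 15 min preincubation plus 30 min after DTT, room temperature. Ex/Em 525/598 nm; 4-parameter Hill fit against DMSO and 10 uM DA3003.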

Chain of Phospholipid hydroperoxide glutathione peroxidase GPX4 (Homo sapiens) (P36969 whole entry, looked up): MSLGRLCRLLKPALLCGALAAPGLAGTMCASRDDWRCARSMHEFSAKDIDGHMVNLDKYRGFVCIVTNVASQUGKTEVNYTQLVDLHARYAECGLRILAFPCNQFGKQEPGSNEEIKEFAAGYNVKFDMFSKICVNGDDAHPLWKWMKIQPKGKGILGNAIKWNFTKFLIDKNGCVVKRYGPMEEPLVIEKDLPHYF
Chain of Glutathione peroxidase 1 (Homo sapiens) (P07203 whole entry, looked up): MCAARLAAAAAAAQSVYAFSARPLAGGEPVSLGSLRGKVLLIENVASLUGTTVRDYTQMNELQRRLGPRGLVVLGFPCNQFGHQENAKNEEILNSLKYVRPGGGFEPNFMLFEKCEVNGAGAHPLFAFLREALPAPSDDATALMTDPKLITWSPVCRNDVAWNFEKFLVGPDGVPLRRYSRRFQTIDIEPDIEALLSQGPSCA

SMILES | Potency [1] | Potency [2] | Potency [3] | Potency [4] | Potency [5] | Potency [6] | outcome [3] | activity change, negative = thiol reactive [4] | activity, negative = inhibition [5] | redox activity (% of DA3003) [6] | activity change, negative = inhibition [3]
COc1cc(C(=O)OC[C@H]2O[C@@H](OC(C)(C)C(=O)O)[C@H](O)[C@@H](O)[C@@H]2O)cc(OC)c1O | inactive | inactive | inactive | inactive | inactive | inactive |  |  |  |  | 
Cc1occc(=O)c1O[C@@H]1O[C@H](CO)[C@@H](O)[C@H](O)[C@H]1O | inactive | inactive | inactive | inactive | inactive | inactive |  |  |  |  | 
CC1CC(O)/C=C/C(O)/C=C\C(=O)O1 (stereo not drawn) | inactive | inactive | inactive | inactive | inactive | inactive |  |  |  |  | 
CC1(C)CCC2(C(=O)O)C(O)CC3(C)C(=CCC4C5(C)CCC(OC6OC(CO)C(O)C(O)C6OC6OC(CO)C(O)C(O)C6OC6OCC(O)(CO)C6O)C(C)(C)C5CCC43C)C2C1 (stereo not drawn) | inactive | inactive |  |  |  |  | inactive [at 11.6 µM] | 154% [at 11.5 µM] | 1.68% [at 11.6 µM] | 17% [at 11.5 µM] | 
Cc1ccccc1-c1cc(N2CCN(C)CC2)ncc1N(C)C(=O)C(C)(C)c1cc(C(F)(F)F)cc(C(F)(F)F)c1 | inactive | inactive | inactive | inactive | inactive | inactive |  |  |  |  | 
COc1cc(C)c(C(=O)O[C@@H]2[C@H](O)[C@@H](CO)O[C@H]2n2ccc(=O)[nH]c2=O)c(OC)c1 | inactive | inactive | inactive | inactive | inactive | inactive |  |  |  |  | 
CCC(C)C1NC(=O)C2C(C)CCN2C(=O)C(CC(O)CO)OC(=O)CCNC(=O)C(C)N(C)C(=O)C(C(C)C)N(C)C1=O (stereo not drawn) | inactive | inactive | inactive | inactive | inactive | inactive |  |  |  |  | 
Cc1cc(CNC(=O)c2cc(C(=O)NCc3ccc(F)c(C)c3)ncn2)ccc1F | inactive | inactive | inactive | inactive | inactive | inactive |  |  |  |  | 
CC(=O)OC/C(=C/C(=O)O)CC[C@@H]1C(C)=CC(=O)[C@@H]2C(C)(C)CCC[C@@]12C | inactive | inactive | inactive | inactive | inactive | inactive |  |  |  |  | 
CC(=O)OC[C@]12[C@H](OC(C)=O)[C@H](OC(=O)c3ccccc3)[C@@H]3[C@@H](OC(C)=O)[C@]1(OC3(C)C)[C@H](C)C[C@H](OC(=O)c1ccccc1)[C@@H]2OC(=O)c1ccccc1 | inactive | inactive | inactive | inactive | inactive | inactive |  |  |  |  | 
C[C@@H]1O[C@@H](O[C@H]2[C@@H]3C=CO[C@@H](O[C@@H]4O[C@H](CO)[C@@H](O)[C@H](O)[C@H]4O)[C@@H]3[C@@]3(CO)O[C@@H]23)[C@H](O)[C@H](OC(=O)/C=C/c2ccc(O)c(O)c2)[C@H]1O | inactive | inactive | inactive | 562 nM (active) | inactive | inactive |  |  |  |  | 
OC[C@@]1(O)CO[C@H](OC[C@H]2O[C@@H](OC(CCCCc3ccc(O)cc3)CCc3ccc(O)cc3)[C@H](O)[C@@H](O)[C@@H]2O)[C@@H]1O (stereo partly drawn) | inactive | inactive | inactive | inactive | inactive | inactive |  |  |  |  | 
COc1ccccc1Oc1c(NS(=O)(=O)c2ccc(C)cn2)nc(-c2ccncc2)nc1OC | inactive | inactive | inactive | inactive |  | inactive |  |  |  |  | 
COc1ccc(C2COc3cc(O)ccc3C2)c(O)c1OC (stereo not drawn) | inactive | inactive | 19 µM (active) | inactive | inactive | inactive |  |  |  |  | 
O=C(Cn1c2ccccc2c2nc3n(c(=O)c21)CCS3)N1CCCC1 | inactive | inactive | inactive | inactive |  | inactive |  |  |  |  | 
C=C1C(O)C(OC(=O)c2ccccc2)C2C(C)(C(=O)O)CCCC2(C)C1CC/C(C)=C\CO (stereo not drawn) | inactive | inactive | inactive | inactive | inactive | inactive |  |  |  |  | 
Cn1nccc1-c1ccccc1Oc1ccc(S(=O)(=O)Nc2nccs2)cc1C#N | inactive | inactive | inactive | inactive |  | inactive |  |  |  |  | 
CC(C)[C@@](O)(c1ccc2cc(OC(F)F)c(OC(F)F)cc2c1)c1cn[nH]n1 | inactive | inactive | inactive | inactive | inactive | inactive |  |  |  |  | 
COc1ccc(OC2OC(CO[C@@H]3O[C@@H](C)[C@H](O)[C@@H](O)[C@H]3O)C(O)C(O)C2O)cc1OC (stereo partly drawn) | inactive | inactive | inactive | 2320 nM (active) | inactive | inactive |  |  |  |  | 
CC1OC(O[C@@H]2[C@H](O)[C@@H](OC3OC(CO)C(O)C(O)C3O)[C@H](OC(=O)[C@]34CCC(C)(C)C[C@H]3C3=CCC5[C@@]6(C)CC[C@H](O[C@@H]7O[C@H](C(=O)O)[C@@H](O)[C@H](O[C@@H]8OC[C@@H](O)[C@H](O)[C@H]8O)[C@H]7O[C@@H]7O[C@H](CO)[C@H](O)[C@H](O)[C@H]7O)[C@@](C)(C=O)C6CC[C@@]5(C)[C@]3(C)C[C@H]4O)O[C@@H]2C)C(O)C(O)C1OC1OCC(O)C(O)C1O (stereo partly drawn) | inactive | inactive |  |  |  |  |  | 299% [at 6.41 µM] | 0% [at 6.45 µM] | -1.5% [at 6.41 µM] | 1.16% [at 6.45 µM]
CN[C@H](CNC(=O)N1CCC[C@@H]([C@@H](OCCNC(=O)OC)c2cccc(Cl)c2)C1)C[C@H]1CCCOC1 | inactive | inactive | inactive | inactive | inactive | inactive |  |  |  |  | 
